From PubChem BioAssay (NCI)
The panel holds about 83,000 compounds, 20% with a hit somewhere; the sample as a whole holds those more often.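 Step 1: grow cells in 96-well plates. Step 2: add test compound at a single concentration. Step 3: incubate 48 h. Step 4: record percent growth.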 Values without a mark were called inactive. Calls of active or inactive are those of the source. How the source made its calls: active means growth percent below 10; inactive means the rest.

Key:
Test in all cases: NCI-60 one-dose screen, 48 h (100 = growth as untreated, 0 = no growth, -100 = all killed)
NCI-H322M lung = conditions: 10 µM unless noted
HOP-62 NSCLC = conditions: 10 µM unless noted
NCI-H460 lung = conditions: 10 µM unless noted
HOP-92 NSCLC = conditions: 10 µM unless noted
A549/ATCC NSCLC = conditions: 10 µM unless noted
786-0 renal = conditions: 10 µM unless noted
NCI-H522 lung = conditions: 10 µM
COLO 205 colon = conditions: 10 µM unless noted

| Compound | growth (NCI-H322M lung) | growth (HOP-62 NSCLC) | growth (NCI-H460 lung) | growth (HOP-92 NSCLC) | growth (A549/ATCC NSCLC) | growth (786-0 renal) | growth (NCI-H522 lung) | growth (COLO 205 colon) |
| --- | --- | --- | --- | --- | --- | --- | --- | --- |
| CCCCCCCC/C=C\CCCCCCCCOc1cccc(CC(=O)NCC[N+]2(C)CCCC2)c1 | 99.5% | 69.5% | 54.3% | 92.7% | 95% | 93.9% |  |  |
| Cc1cc(NS(=O)(=O)c2ccc(NC(=O)COc3ccc(-c4cc5ccccc5[nH]4)cc3)cc2)no1 |  | -11.3% (active) | 9.1% (active) | 5.04% (active) | 30.1% | 2.3% (active) | 20.8% | -50.5% (active) |
| CCCCc1ccc(C(O)(CCN2CC3CCC(CC3)C2)c2ccccc2)cc1 (configuration not stated) |  |  |  | 75.4% | 96.2% | 85.9% | 84.2% | 80.9% |
| N#CC1=C(N)Oc2cc(N)ccc2C1c1ccc(F)cc1 (configuration not stated) | 82.6% | 69.6% | 100% |  | 74.2% | 86.6% |  | 82.9% |
| COc1cc(Cn2cc(F)c(=O)[nH]c2=O)cc(OC)c1 | 99% [50 µM] | 88.2% [50 µM] | 103% [50 µM] | 101% [50 µM] | 102% [50 µM] | 97.5% [50 µM] |  | 117% [50 µM] |
| O=C(N/N=C/c1ccc(F)cc1)c1[nH]c2ccc(I)cc2c1-c1ccccc1 | 34% | 38% |  | 22.5% | 32.4% | 28.3% | 4.71% (active) | -40.1% (active) |
| Cl.Fc1c[c-]c(-c2ccccn2)c(F)c1.[Pt].c1ccc([PH+](CC[PH+](c2ccccc2)c2ccccc2)c2ccccc2)cc1 | -98.8% (active) |  | -75.3% (active) | -77.4% (active) | -52.9% (active) | -79.4% (active) | -58.4% (active) |  |
| COC(=O)c1c2c(c(C)[n+]([O-])c1C)C(=O)C=C(NCc1ccc(Cl)cc1)C2=O | -7.11% (active) | 2.25% (active) | 0.382% (active) | -27.9% (active) | -16.5% (active) | 7.94% (active) | -15.1% (active) |  |
| c1ccc2cc(Cn3c(-c4ccc5ccccc5c4)[n+](Cc4ccc5ccccc5c4)c4ccccc43)ccc2c1 | -7.14% (active) | -66.8% (active) | -81.7% (active) | -60.3% (active) | -65.3% (active) | -95.1% (active) |  | -69.5% (active) |
| Clc1nc(-c2ccccn2)nc2sc3c(c12)CCCCCC3 | 84.5% | 86.6% | 90.9% |  | 99.8% | 98.4% |  | 115% |
| COc1cc(/C=N/NC(=O)c2cnn3c2NC(c2ccccc2)C3)ccc1OC1CCCC1 (configuration not stated) | 32.9% | 35.1% | 2.88% (active) | 45.7% | 40.6% | 9.01% (active) | 11.7% |  |
| CCCOC(=O)c1ccc2c(c1)[N+](=O)C(C(=O)c1ccccc1)=C(C(F)(F)F)[N+]2=O | -91.7% (active) |  | -69.9% (active) |  | -88.1% (active) | -81.2% (active) | -92.6% (active) | -92.3% (active) |
| COc1cc(-c2ccc3cc(OC)c(OC)c(OC)c3c2)cc(OC)c1OC | 78.7% | 61.3% | 60.3% |  | 50.8% | 84% | 34% | 54.7% |
| O=c1[nH]c(-c2ccccn2)nc2sc3c(c12)CCCCCC3 | 46.8% | 43% | 15.9% | -2.86% (active) | 23.2% | 46.1% |  | 33% |
| COc1ccccc1/C=C/C(=O)/C=C/c1ccccc1O | 24.9% | 62% |  |  | 6.86% (active) | -44% (active) | 30.1% | -48.6% (active) |
| COc1cc(/C=N/NC(=O)c2cnn3c2NC(c2ccccc2)C3)cc(OC)c1OC (configuration not stated) | 84% | 71.2% |  | 76% | 64.8% | 88% | 35.5% |  |
| Cc1ccc(S(=O)(=O)N2CCc3ccc(O)c4c3C2Cc2cc(Cl)ccc2-4)cc1 (configuration not stated) | 78.3% | 69.2% | 33.6% | 62.8% | 53.9% | 88.2% |  |  |
| Cc1nc2ccc(Cl)cc2n1C | 108% |  | 109% | 105% | 103% | 101% | 90.2% |  |
| Cc1ccc2nc(NC(=O)CSC(=S)N3CCN(C)CC3)sc2c1 | 106% | 106% | 106% | 94.5% | 95.3% | 108% |  | 105% |
| O=C(c1ccccc1)C(Br)C(Br)c1cccc([N+](=O)[O-])c1 (configuration not stated) | 101% |  | 90.2% | 65.1% | 92.7% | 90.1% | -68.8% (active) | -95% (active) |
| COc1cc2cc(Oc3ccc(NC(=O)Nc4ccc(Cl)c(C(F)(F)F)c4)cc3)c(C)nc2cc1OCCN1CCCCC1 | 8.09% (active) | 85.6% | -82% (active) | 37.4% | -54.4% (active) | -89.3% (active) |  | -81.4% (active) |
| COc1ccc(-c2c(-c3cc4c(c(OC)c3OC)OCO4)noc2N)cc1 | 54.2% | 35.7% | 13.2% | 15.3% | 24.1% | 38.4% |  | -2.51% (active) |
| CC1(C)CC(=O)C2=C(C1)Nc1cc3c(cc1C2c1ccc(F)cc1)OCO3 (configuration not stated) | 94.8% | 95.6% | 103% |  | 94.5% | 109% | 80.9% | 117% |
| CCOC(=O)c1c(Cl)c2c(n1Cc1ccc(OC)cc1)-c1oncc1CCC2 | 95.2% | 98.4% | 95.1% |  | 86.1% | 90.4% | 95.4% | 93.2% |
